High-throughput results (PubChem BioAssay)
Sampled rows, rich in hits. Any-hit rate of the full collection: about 4%.
RecA splice inh: Mtb RecA intein splicing inhibitors, primary screen, biochemical, fluorescence, HTS. AID 2221, 2009. inhibition, % (no concentration beside the values). 0.75% of 290,000 active. cell-free RecA intein splicing. Protein RecA (Mycobacterium tuberculosis (strain ATCC 25618 / H37Rv)), P9WHJ3; in the data active = inhibition above about 30%;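 note: 0% = vehicle wells and 100% = reference inhibitor control wells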
Mtb FBA inh: Mtb FBA enzyme inhibitors, primary screen, biochemical, fluorescence, strain H37Rv. Fructose-bisphosphate aldolase (Mycobacterium tuberculosis (strain ATCC 25618 / H37Rv)), …. purified M. tuberculosis FBA, fluorescence read-out. inhibition, % at 1 µM. 2.3% of 360,000 active. AID 588726, 2011;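 note: 0% = vehicle and 100% = reference inhibitor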
GDH-TPI counter-1: GDH-TPI coupling enzyme inhibitors, primary screen, artefact control for M. tuberculosis FBA inhibitor project, biochemical, absorbance, full deck. inhibition, % at 4.8 µM. GDH-TPI coupled enzyme counterscreen, NADH absorbance. 1.2% of 360,000 active; in the data active = inhibition above about 30%;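 note: 0% = DMSO wells and 100% = wells lacking the enzyme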
UGM FP inh: M. tuberculosis UGM enzyme inhibitors, primary screen, biochemical, fluorescence polarization, single point | UDP-galactopyranose mutase (Mycobacterium tuberculosis (strain ATCC 25618 / H37Rv)), … | purified UGM, fluorescence polarization probe displacement | inhibition, % at 10 µM | 0.06% of 320,000 active | AID 504406, 2011; in the data active = inhibition above about 10%, passing the limit was not always enough
Rv3671c protease: Rv3671c serine protease inhibitors, primary screen, biochemical, fluorescence polarization, M. tuberculosis H37Rv. inhibition, % at 5.96 µM. P9WHR9. 0.048% of 320,000 active; in the data active = inhibition above about 38%;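 note: extracellular domain of Rv3671c used as enzyme; 0% = enzyme with DMSO and 100% = no enzyme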
Target sequence (P9WHR9 whole entry, looked up, the tested form may be a part): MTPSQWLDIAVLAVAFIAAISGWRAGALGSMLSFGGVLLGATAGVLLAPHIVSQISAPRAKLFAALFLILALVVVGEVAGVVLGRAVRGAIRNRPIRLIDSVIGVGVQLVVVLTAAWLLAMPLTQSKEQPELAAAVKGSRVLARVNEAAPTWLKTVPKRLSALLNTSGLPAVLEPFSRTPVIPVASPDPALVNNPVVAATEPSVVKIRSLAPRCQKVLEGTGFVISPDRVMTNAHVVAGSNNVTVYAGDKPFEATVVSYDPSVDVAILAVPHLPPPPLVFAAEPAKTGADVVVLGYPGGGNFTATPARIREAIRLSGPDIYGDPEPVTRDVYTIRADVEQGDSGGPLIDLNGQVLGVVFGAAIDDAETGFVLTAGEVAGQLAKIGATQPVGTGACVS
Mtb betalactam: beta-lactam sensitization of Mtb H37Rv, H37Rv | M. tuberculosis H37Rv growth with meropenem, percent inhibition | inhibition, % at 25 µM | 0.27% of 330,000 active | AID 434955, 2010; call rule not given here;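 note: growth measured after seven days incubation then overnight dye step; 0% = bacteria only wells and 100% = bacteria with antibiotic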
Mtb FBA inh conf: M. tuberculosis aldolase blockers, biochemical, fluorescence, strain H37Rv, confirmation. purified M. tuberculosis FBA, fluorescence read-out. AID 651616, 2012. inhibition, % at 1 µM. 78% of 5,600 active. shares compounds with Mtb FBA inh;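 note: 0% = vehicle wells and 100% = reference inhibitor wells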
GDH-TPI counter-2: GDH-TPI coupling enzyme inhibitors, artefact control for M. tuberculosis FBA inhibitor project, biochemical, fluorescence, high throughput | shares compounds with Mtb FBA inh | GDH-TPI coupled enzyme counterscreen | inhibition, % at 1 µM | 81% of 5,600 active; in the data active = inhibition above about 10%
* marks the source's active call; other numbers are inactive results; u = inconclusive; x = no result shown; + = active, no number. Cut-off read from the data, not from the text of the source, unless noted: active = inhibition above about 27%; inactive = the rest.

SMILES	RecA splice inh	Mtb FBA inh	GDH-TPI counter-1	UGM FP inh	Rv3671c protease	Mtb betalactam	Mtb FBA inh conf	GDH-TPI counter-2
Cc1cccc(C(=O)N2CCCC(CCC(=O)N3CCN(c4ccccn4)CC3)C2)c1 (stereo not given)	0	5	-5	0	-4	-10	x	x
COc1ccc(-n2nc(C(=O)NCC(=O)NCc3cccc(F)c3)c3ccccc3c2=O)cc1Cl	2	3	0	1	-88	5	x	x
COC(C(=O)N/N=C(\C)c1ccc(C(C)(C)C)cc1)c1ccccc1 (stereo not given)	3	1	0	-2	x	-3	x	x
COc1ccc(OC)c(CC(=O)Nc2ccc3c(c2)c(=O)n(C)n3Cc2cccc(C(F)(F)F)c2)c1	x	111*	-5	x	x	x	36*	28*
Cn1nnnc1SCC(=O)Nc1nn(-c2ccccc2)nc1C(N)=O	2	28*	3	2	-6	-4	132*	89*
O=C(/C=C/c1cccc(Br)c1)c1ccc2c(c1)OCO2	9	2	9	-1	-7	86	x	x
CCCCNc1c(-c2ccc(SC3CCCCC3)c(OC)c2)nc2ccc(C)cn12	x	50*	15	2	0	99	+	193*
CC[n+]1c(/C=C(\C)OC)sc2ccccc21	x	1	24	x	x	x	x	x
CCOCCCNC(=O)C(NC(=O)c1ccccc1O)c1ccc(C)cc1 (stereo not given)	-4	42*	4	0	-4	-4	+	169*
CN1CCN(S(=O)(=O)c2ccc(Sc3nnnn3-c3ccccc3)c([N+](=O)[O-])c2)CC1	15	0	10	2	-7	49	x	x
CN(C)c1ccc(C2C=C(c3ccc(Cl)cc3OC(F)F)Nc3ncnn32)cc1 (stereo not given)	-18	1	4	-1	7	79	x	x
Cc1nnc(SCC(=O)Nc2cc(Cl)ccc2Cl)n1CC1CCCO1 (stereo not given)	x	2	-2	3	1	-22	x	x
CC(C)CCN1C(=O)c2ccc(C(=O)Nc3ccccn3)cc2C1=O	2	7	4	0	-8	74	x	x
CCN1CCN(Cc2c(O)ccc3c(=O)c(-c4ccc(OC)c(OC)c4)c(C)oc23)CC1	-1	41*	22	0	5	7	62*	51*
Cc1cc(C)n2cc(CSC3=NCCS3)nc2n1	-1	53*	3	0	-5	-13	190*	155*
CCOC(=O)N1CCC(NC(=O)C2CCN(c3ccc(N4CCOCC4)nn3)CC2)CC1	-6	31*	13	0	0	7	123*	107*
OC[C@@H]1[C@@H](c2ccc(F)cc2)C(c2cccc(Cl)c2)=NN1c1ccccc1	x	42*	-1	x	x	x	41*	36*
Cc1ccc(N2CC(C(=O)Nc3cccnc3)CC2=O)cc1Cl (stereo not given)	11	1	4	2	1	1	x	x
Cc1ccc2nc(C(C)(C)C)c(Cc3cccc(F)c3)n2c1	x	36*	x	x	x	x	200*	172*
O=C(Cc1ccccc1)Nc1ccccc1C(=O)Nc1ccccc1	0	3	10	3	7	12	x	x
COC(=O)CSc1nnc([C@H](Cc2ccccc2)NC(=O)OC(C)(C)C)o1	0	44*	0	1	0	100	67*	64*
CC1CCN(CCc2nc3cc(NC(=O)COc4ccc(Cl)cc4)ccc3n2C)CC1	1	8	3	-1	0	7	x	x
Cc1c(Cc2ccccc2)c(=O)oc2c(C)c(OCC(=O)N3CCC(C(=O)O)CC3)ccc12	1	107*	21	0	1	-8	60*	32*
CCN(CC)c1ccc2cc(-c3nc4ccccc4n3C)c(=O)oc2c1	-388	40*	15	2	8	u	7	-4
